Rows were chosen to be rich in hits. Some 10% of all compounds tested hit in one or more screens of this group.
HP1b binding inh: inhibitors of HP1-beta chromodomain binding to methylated histone tails. AlphaScreen HP1-beta / biotin-H3K9me3 peptide binding. Potency, µM (doses to about 114 µM), for the others: at the top dose activity change, negative = inhibition, usual class: inhibitors. 0.56% of 390,000 active. AID 540317; also: potency is read from the fitted curve at half-maximal effect; nearly all actives have a fitted effect of over 70% in size
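HP1-beta protein (50 nM final) preincubated 30 min at room temperature with biotinylated H3(1-18)K9me3 peptide (50 nM) in PBS pH 7.4, 0.01% Tween-20, then compound added for 30 min. AlphaScreen streptavidin donor/nickel chelate acceptor beads (10 ug/mL final), 30 min dark, luminescence read.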
BAZ2B inh: blocks human BAZ2B; Potency, µM (top dose mostly 114 µM), inactives show at the highest dose activity change, negative = inhibition, actives largely listed as inhibitors; AlphaScreen BAZ2B-H3K14Ac peptide displacement; 4.4% of 360,000 active; also: potency is read from the fitted curve at half-maximal effect; % is scaled to controls: 0 for no effect and ±100 for the full control effect; nearly all actives have a fitted effect of over 60% in size
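AlphaScreen luminescence quantifies BAZ2B engagement of H3K14Ac peptide; the protein and biotinylated peptide are both at 50 nM final, buffer PBS pH 7.4 with 0.01% Tween-20, all steps at room temperature.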
G9a inh: G9a (human) methyltransferase inhibition | Potency, µM (titrated, usually from 102 µM), for the others: at the highest dose activity, negative = inhibition, hits mostly inhibitors | 8.8% of 350,000 active | AID 504332 | Q96KQ7 | G9a H3K9 monomethylation, AlphaScreen, 2 h; also: potency is read from the fitted curve at half-maximal effect; % is scaled to controls: 0 for no effect and ±100 for the full control effect; nearly all actives have a fitted effect of over 75% in size
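Signal arises when biotinylated H3K9 peptide, once monomethylated, bridges streptavidin donor and antibody-captured acceptor beads. Enzyme at 20 nM was preincubated 15 min with test compounds; peptide 500 nM and SAM 20 uM then reacted for 2 h.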
JMJD2A Tudor inh: inhibitors of human JMJD2A Tudor domain; O75164; AlphaScreen JMJD2A-Tudor / H3K4me3 peptide binding; Potency, µM (series often up to 114 µM), without a hit: at the top dose activity change, negative = inhibition, actives largely listed as inhibitors; 4.4% of 390,000 active; AID 504339; also: potency is read from the fitted curve at half-maximal effect; % is scaled to controls: 0 for no effect and ±100 for the full control effect; nearly all actives have a fitted effect of over 50% in size
Target sequence (O75164 whole entry, looked up, the tested form may be a part): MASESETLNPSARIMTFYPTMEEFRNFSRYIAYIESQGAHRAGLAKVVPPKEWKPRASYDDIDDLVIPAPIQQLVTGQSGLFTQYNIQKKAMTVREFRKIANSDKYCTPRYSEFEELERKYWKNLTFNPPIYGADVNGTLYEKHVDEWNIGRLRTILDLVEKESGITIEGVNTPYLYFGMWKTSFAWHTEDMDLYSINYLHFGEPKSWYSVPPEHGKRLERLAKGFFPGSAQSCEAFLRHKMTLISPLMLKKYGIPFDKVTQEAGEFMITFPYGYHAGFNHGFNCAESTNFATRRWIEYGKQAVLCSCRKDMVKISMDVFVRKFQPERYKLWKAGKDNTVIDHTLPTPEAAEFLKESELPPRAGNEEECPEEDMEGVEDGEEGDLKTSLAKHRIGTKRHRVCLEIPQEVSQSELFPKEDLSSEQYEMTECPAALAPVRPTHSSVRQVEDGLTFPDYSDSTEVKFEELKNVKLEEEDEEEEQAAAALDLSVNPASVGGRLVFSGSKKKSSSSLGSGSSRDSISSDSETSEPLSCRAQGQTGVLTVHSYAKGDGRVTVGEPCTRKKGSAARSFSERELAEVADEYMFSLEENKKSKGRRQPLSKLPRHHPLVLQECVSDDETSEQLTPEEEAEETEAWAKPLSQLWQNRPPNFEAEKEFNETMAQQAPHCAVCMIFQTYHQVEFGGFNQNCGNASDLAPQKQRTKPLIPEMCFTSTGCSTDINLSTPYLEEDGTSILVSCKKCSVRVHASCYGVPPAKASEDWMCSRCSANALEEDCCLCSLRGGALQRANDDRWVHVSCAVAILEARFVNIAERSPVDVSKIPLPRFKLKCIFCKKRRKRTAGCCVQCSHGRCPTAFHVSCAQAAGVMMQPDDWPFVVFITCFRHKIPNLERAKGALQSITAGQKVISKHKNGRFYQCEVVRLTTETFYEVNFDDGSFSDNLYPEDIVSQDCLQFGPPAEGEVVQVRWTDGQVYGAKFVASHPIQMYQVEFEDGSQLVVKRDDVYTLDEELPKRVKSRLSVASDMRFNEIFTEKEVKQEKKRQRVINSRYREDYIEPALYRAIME
CtBP-E1A inh: CtBP/E1A binding inhibition. AlphaScreen GST-E1A/His-CtBP binding, 1536-well; stronger effect = lower value. activity change, % (concentration not given with the values). 0.49% of 340,000 active. AID 651724; in the data active = activity change below about -65%; inconclusive = mostly about -30% to -63%; also: % is scaled to controls: 0 for no effect and ±100 for the full control effect
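Steps: dispense buffer (Tris pH 8.0, NaCl 300 mM, TCEP 1 mM, BSA, Tween 20); add 5X protein mix (GST-E1A, His-CtBP, 125 nM each); pin 23 nL compound; 2 h at 37 °C, dark; add 5X beads (50 ug/mL); 1 h; read.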
Six1-Eya2 blk: Six1/Eya2 interaction inhibition | Q15475+O00167 | AlphaScreen GST-Six1/His-Eya2 binding, biochemical; stronger effect = lower value | activity change, % (concentration not given with the values) | 0.56% of 360,000 active; in the data active = activity change below about -65%; inconclusive = mostly about -30% to -63%; also: % is scaled to controls: 0 for no effect and ±100 for the full control effect
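Six1/Eya2 binding was read as AlphaScreen signal after compounds were pinned into GST-Six1 plus His-tagged Eya2 (5X stock 250/500 nM) in pH 8.0 Tris/NaCl/TCEP buffer, beads added, then incubated 1 h, 37 C, dark.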
* hit, by the source's call; ? = inconclusive; / = no result given; ! = not active in a repeat; [ ] = remark or other dose. Unless noted, calls follow the shape of the dose curve; as a rule, active = well fitted inhibition curve with a large enough effect; inconclusive = small, poorly fitted or top-dose-only effect; inactive = no such curve, though single readings can be large or run the other way.

SMILES | HP1b binding inh | BAZ2B inh | G9a inh | JMJD2A Tudor inh | CtBP-E1A inh | Six1-Eya2 blk
c1cc2c(c(NC3=NCCN3)c1)CCCC2 | / | / | 19%[59 µM] | / | / | /
O=C(/C=C/c1ccccc1)c1c(O)n(CCc2ccccc2)c(=O)[nH]c1=O | 10% | 2% | 21%[59 µM] | -20% | -3 | -1
COc1cc(C2c3cc4c(cc3C(O)[C@H]3COC(=O)C23)OCO4)cc(OC)c1OC (some centres not stated) | / | / | -2%[2.33 µM] | / | / | /
c1cncc(C2=NCCC2)c1 | / | / | 7%[21.5 µM] | / | / | /
COc1ccc2c(c1)NP(=S)(c1ccccc1)N2C (configuration not stated) | 35µM* | / | / | 50µM* | ? | ?
CC1CCC2(CC1)NC(=O)N(NC(=O)CCl)C2=O (configuration not stated) | 53% | -1% | -29% | 2% | 10 | 4
COc1cc([C@@H]2c3cc4c(cc3[C@H](O)[C@H]3COC(=O)[C@@H]23)OCO4)cc(OC)c1OC | 72% | / | / | -18% | / | /
COC(=O)[C@@]1(OC)C[C@@H]2O[C@@]1(C)n1c3ccccc3c3c4c(c5c6ccccc6n2c5c31)C(=O)N(C)C4 | / | / | -4%[12.7 µM] | / | / | /
Cc1ccc(-c2nnc(Nc3ccc(OC(F)(F)Cl)cc3)c3ccccc23)cc1S(=O)(=O)NC(C)(C)CO | 27% | -21% | ? | -12% | / | /
COc1ccc(N2CCN(CCCN)CC2)cc1 | ? | / | / | 10µM* | -17 | -13
CC1=NNC(=O)C1Br (configuration not stated) | 14µM* | / | / | 89µM* | 6 | 4
O=C1CC=C2C3CC4N(CCC45c4cc(O)c(O)cc4N1C25)CC3=CCBr (configuration not stated) | ? | / | / | 3.5µM* | 3 | -23
COc1ccccc1/C=N/N=C(/N)N[N+](=O)[O-] | 16% | -22% | -34% | -7% | -5 | 4
O=C1/C(=C/c2ccc3c(c2)OCO3)N2CCC1CC2 | 24% | -4% | -10%[59 µM] | -18% | -1 | 6
Cc1ccc(/C=C2\C(=O)NC(=S)N(c3ccc(F)cc3)C2=O)s1 | 11% | 45µM* | 6.3µM* | -34% | 1 | -14
COc1ccc(CN2C(=O)NC(=O)/C(=C\c3ccco3)C2=O)cc1 | ? | 28µM* | 28µM* | 45µM* | -6 | -20
Nc1ccc(C2(c3ccc(N)cc3)CN3CCC2CC3)cc1 | 3% | -3% | 5.6µM* | -24% | -5 | 1
CCOc1cc(C=O)ccc1O | 23% | / | / | -20% | 2 | 1
O=c1[nH]c(=S)[nH]c(O)c1C(c1ccccn1)c1c(O)[nH]c(=S)[nH]c1=O | 18% | 20µM* | 5µM* | ? | 1 | -5
CC(C)CC1C(C#N)=C(N)Oc2c1c(=O)oc1ccccc21 (configuration not stated) | 3% | -1% | -70% | 45µM* | 10 | 0
CC1(C)c2[nH]c3ccccc3c2C[C@@H]2C(=O)N(Cc3ccccc3F)C(=O)N21 | 2% | / | / | ? | / | /
COc1ccc2c(c1OC)C(=O)O[C@H]2[C@H]1c2cc3c(cc2CCN1C)OCO3 | / | / | 21%[21.5 µM] | / | / | /
C(#CCN1CCCCC1)COCc1ccccc1 | 49% | -14% | / | -5% | -3 | 0
C[C@H]1COC2=C1C(=O)C(=O)c1c2ccc2c1CCCC2(C)C | ? | 14µM* | -169%[59 µM] | 32µM* | -27 | ?
Brc1ccc2[nH]cc(C=NN3CCCCCC3)c2c1 | ? | / | / | 50µM* | -10 | -3
SMILES | HP1b binding inh | BAZ2B inh | G9a inh | JMJD2A Tudor inh | CtBP-E1A inh | Six1-Eya2 blk
CC/C(=C(\c1ccc(O)cc1)c1ccc(OCCN(C)C)cc1)c1ccccc1 | -21% | 45µM* | ? | 56µM* | -16 | -4
Cc1ccccc1-c1nn2c(=O)cc(CN3CCN(C(=O)COc4ccccc4Cl)CC3)nc2s1 | 3%[57 µM] | -7% | 5%[59 µM] | -24% | / | /
O=c1c2ccccc2nc(/C=C/c2ccccc2F)n1-c1cccc(O)c1 | 16% | -20% | -18%[59 µM] | -19% | / | /
COc1ccc2c(c1)[C@@]13CCCC[C@H]1[C@@H](C2)NCC3 | / | / | 47%[12.7 µM] | / | / | /
O=P(NS(=O)(=O)c1ccc(Br)cc1)(Oc1ccccc1)Oc1ccccc1 | 13% | ? | -12%[12.7 µM] | -12% | -8 | 0
CCOC(=O)c1ccc(N2C(=O)CC(N3CC=C(c4ccc(F)cc4)CC3)C2=O)cc1 (configuration not stated) | 1% | 8% | 3.2µM* | -34% | -4 | -11
N#CCCn1cc(C=C2C(=O)NC(=O)NC2=O)c(-c2ccccc2)n1 | 59% | 4% | ? | 2% | 3 | 0
COc1ccc(NC(=O)N2C[C@@H]3C[C@@H](C2)c2cccc(=O)n2C3)cc1 | 14% | -3% | / | -7% | 7 | 6
Cc1cccc(-n2c(O)c(C=Nc3ccc(Br)cn3)c(=O)[nH]c2=O)c1 | 11% | 1% | / | 10µM* | 0 | -3
CCCCCCN1CCN(c2ccccc2Cl)CC1 | -19% | 71µM* | 6% | 56µM* | / | 9
COc1ccc(S(=O)(=O)N2CCOCC2)cc1NC(=O)COC(=O)Cc1ccccc1 | 14% | / | / | -5% | -22 | 1
CCOC(=O)c1c(NC(=O)c2c(N)n(CCCOC)c3nc4ccccc4nc23)sc2c1CCCC2 | -10% | -31% | 4% | -14% | 4 | -5
O=C1CC(c2ccccc2)CC(O)=C1C=NCCN1CCN(C(=O)Cc2ccccc2)CC1 (configuration not stated) | 44% | 10% | 79µM* | -11% | -2 | 0
Cc1ccc(S(=O)(=O)NP(=O)(Oc2ccccc2)Oc2ccccc2)cc1 | 18% | -23% | 56µM* | ? | -7 | -3
CN(CCc1ccccc1)Cc1c[nH]c2ccccc12 | -9% | ? | 3.2µM* | ? | / | -6
O=C1NC(=O)C2(Cc3ccccc3N3CCCC32)C(=O)N1 (configuration not stated) | 17% | -23% | 50µM* | -19% | -3 | -2
CNc1ccc2oc(C[C@@H]3OC4(CC[C@@H]3C)O[C@H](C(C)C(=O)c3ccc[nH]3)[C@H](C)C[C@H]4C)nc2c1C(=O)O (some centres not stated) | / | / | 18µM* | / | / | /
